Reference: PubChem BioAssay
Values joined by “and” are separate entries in the source; they are usually repeats but may differ in a detail not shown here. Identical values can stand only once. Active and inactive are the calls of the source.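 The calls were made as follows: active = inhibition at or above 50% relative to wild type and mutant plate controls; inactive = inhibition below 50%.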

test: inhibitors of Chlamydomonas gravitaxis, primary screen, whole organism, Chlamydomonas reinhardtii, WT vs cilia-less mutant, absorbance, 96-well (AID 463189); conditions: OD600 absorbance, 2 days, at 10 µM, hits give high values;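 also: 0% = wild type cc124 cells in DMSO and 100% = ciliumless bld1 mutant cells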

inhibition, inactive:
NCCCCCCCCCCN 2.72%
Nc1ccc(N2C(=O)c3ccccc3C2=O)c(Cl)c1 -0.463%
CC(C)NC[C@H](O)COc1cccc2[nH]ccc12 -3.11% and 2.85%
O=S(=O)(c1cccc2c(Cl)cccc12)N1CCCNCC1 6.11%
N[C@@H](Cc1c[nH]c2ccccc12)C(=O)O 5.27%
CC(C)COCC(CN(Cc1ccccc1)c1ccccc1)N1CCCC1 (centres undefined) -3.6%
FC(F)(F)c1cc(CO[C@H]2CCCN[C@H]2c2ccccc2)cc(C(F)(F)F)c1 14.5%
CC(C)COC(=O)OCN1C(=O)CN(CCN2CC(=O)N(COC(=O)OCC(C)C)C(=O)C2)CC1=O 5.88%
O=c1cc(O)cc(/C=C/c2ccc(O)c(O)c2)o1 -6.22%
Cc1ccc(OCC(O)C(C)NC(C)C)c2c1CCC2 (centres undefined) -3.42%
CCCn1cnc2c1c(=O)n(CCCCC(C)=O)c(=O)n2C 3.15%
Oc1cc2c(cc1O)C(c1ccccc1)CNCC2 (centres undefined) -4.78%
NC(=O)c1ncn([C@@H]2O[C@H](CO)[C@@H](O)[C@H]2O)c1O 13.2%
CCCn1c(=O)c2c(ncn2C)n(CCC)c1=O 6.81%
CC(=O)O[C@H]1CC2(C)[C@@H](C[C@@H](O)[C@H]3[C@@]4(C)CC[C@@H](O)[C@@H](C)[C@@H]4CC[C@@]32C)C1=C(CCC=C(C)C)C(=O)O (some centres undefined) 1.57%
O=C(O)C1=CCCNC1 5.21%
Nc1ncnc2c1ncn2[C@@H]1O[C@H](C(=O)NC2CC2)[C@H](O)C1O (some centres undefined) 7.98%
CCCCCCCCCCCCCCC[C@H](O)[C@H](N)CO 38.7%
CC(=O)C(C)=O 6.21%
CNC[C@H](O)c1ccc(O)c(O)c1 1.9%
CC[N+](CC)(CC)CCOc1cccc(OCC[N+](CC)(CC)CC)c1OCC[N+](CC)(CC)CC 3.26%
C=C[C@H]1CN2CCC1C[C@H]2[C@H](O)c1ccnc2ccc(OC)cc12 (some centres undefined) -14.7%
CC1=C(/C=C/C(C)=C/C=C/C(C)=C/C(=O)Nc2ccc(O)cc2)C(C)(C)CCC1 1.68%
CCCC(C(=O)OCCN(CC)CC)(c1ccccc1)c1ccccc1 4.83%
